# Test results taken from PubChem BioAssay (EPA / NIEHS).
# Records with an inconclusive call do not appear. More than one record can exist for a structure, and the calls need not agree. The source made the active and inactive calls. The calls were made as follows: active = hit-call score of the fitted dose curve at least 0.9, where 1 is the maximum; inconclusive = response in the unintended direction; inactive = score below 0.9.
# Target: Retinoic acid receptor RXR-alpha (Homo sapiens) (UniProt P19793)
# Assay: OT_NURR1_NURR1RXRa_0480: Odyssey Thera (OT) 8-hour HEK293T Protein Complementation Assay for Nurr1/retinoid X receptor (RXR) (AID 2283385)
# Method: OT_NURR1_NURR1RXRa_0480 is a cell-based assay that uses HEK293T, a human kidney cell line, with measurements taken at 8 hours after chemical dosing in a 384-well plate.OT_NURR1_NURR1RXRa_0480 is one of one assay component(s) measured or calculated from the OT_NURR1_NURR1RXRa_0480 assay. It is designed to make measurements of protein fragment complementation, a form of binding reporter, as detected with fluorescence intensity signals by Protein-fragment Complementation technology.Data from the assay component OT_NURR1_NURR1RXRa_0480 was analyzed into 1 assay endpoint. This assay endpoint, OT_NURR1_NURR1RXRa_0480, was analyzed in the positive analysis fitting direction relative to DMSO as the negative control and baseline of activity. Using a type of binding reporter, measures of receptor for gain-of-signal activity can be used to understand the binding at the pathway-level as they relate to the gene RXRA. Furthermore, this assay endpoint can be referred to as a primary readout, because the performed assay has only produced 1 assay endpoint. To generalize the intended target to other relatable targets, this assay endpoint is annotated to the nuclear receptor intended target family, where the subfamily is non-steroidal.
# Protein-fragment complementation assay, or PCA, is a method for the identification and quantification of protein-protein interactions. In the PCA, the proteins of interest ("bait" and "prey") are each covalently linked to fragments of a third protein (e.g. DHFR, which acts as a "reporter"). Interaction between the bait and the prey proteins brings the fragments of the reporter protein in close proximity to allow them to form a functional reporter protein whose activity can be measured.
# Retinoic acid receptor RXR-alpha (Homo sapiens), sequence (P19793 whole entry, looked up): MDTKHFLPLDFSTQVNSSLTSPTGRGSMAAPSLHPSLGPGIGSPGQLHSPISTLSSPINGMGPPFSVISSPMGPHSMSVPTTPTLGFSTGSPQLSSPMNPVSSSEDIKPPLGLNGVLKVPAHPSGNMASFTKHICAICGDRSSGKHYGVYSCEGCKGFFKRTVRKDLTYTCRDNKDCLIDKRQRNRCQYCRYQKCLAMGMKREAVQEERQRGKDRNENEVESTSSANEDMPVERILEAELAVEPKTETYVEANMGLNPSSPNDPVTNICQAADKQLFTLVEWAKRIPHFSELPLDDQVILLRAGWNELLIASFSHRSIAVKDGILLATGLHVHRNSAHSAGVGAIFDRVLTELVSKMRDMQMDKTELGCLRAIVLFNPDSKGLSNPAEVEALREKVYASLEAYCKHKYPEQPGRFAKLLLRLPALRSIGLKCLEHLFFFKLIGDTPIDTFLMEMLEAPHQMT
Structure (SMILES),outcome,AC50
CCCCCCCc1ccc(O)cc1,inactive,50 µM (active)
CCCCC(CC)COC(=O)c1c(Br)c(Br)c(Br)c(Br)c1C(=O)OCC(CC)CCCC (stereo not given),inactive,
O=P1(N(CCCl)CCCl)NCCCO1 (stereo not given),inactive,
OCC1CO1 (stereo not given),inactive,
CCN(CC)c1ccccc1,inactive,
CCCCN(CCCC)SN(C)C(=O)Oc1cccc2c1OC(C)(C)C2,inactive,86.2 µM (active)
O=C(O)C(Cl)Cl,inactive,
CCCCc1ccc(O)cc1,inactive,
CCCCN(CCCC)N=O,inactive,
CCC1(c2ccccc2)C(=O)N=C(O)NC1=O (stereo not given),inactive,
O=C(O)CF,inactive,
CCOc1ccc(C(C)(C)COCc2cccc(Oc3ccccc3)c2)cc1,inactive,
O=P(Oc1ccccc1)(Oc1ccccc1)Oc1ccccc1,inactive,
CSC(C)(C)C=NO,inactive,
CCC(C)(C)c1ccc(O)cc1,inactive,
c1ccc(OP(Oc2ccccc2)Oc2ccccc2)cc1,inactive,
CCCCOCCOP(=O)(OCCOCCCC)OCCOCCCC,inactive,
O=C(CBr)OCc1ccccc1,inactive,
CCOP(=S)(OCC)SCSCC,inactive,

Structure (SMILES),outcome,AC50
CCCN(CCC)c1c([N+](=O)[O-])cc(C(C)C)cc1[N+](=O)[O-],inactive,75.7 µM (active)
CCCCc1ccccc1,inactive,
Nc1ccc2ccccc2c1,inactive,
CCCCC(CC)COP(=O)(Oc1ccccc1)Oc1ccccc1 (stereo not given),inactive,
CC(Cc1ccc(OCC(=O)O)cc1)NCC(O)c1csc(C(F)(F)F)n1 (stereo not given),inactive,
c1ccc2c(c1)Nc1ccccc1S2,inactive,
Cc1ccc(N)cc1N,inactive,
Nc1cc2c3c(c1)C(c1ccccc1)=N[C@@H](NC(=O)c1cccnc1)C(=O)N3CC2,,50 µM (active)
O=P(OCC(Br)CBr)(OCC(Br)CBr)OCC(Br)CBr (stereo not given),inactive,
c1cc2c3c(cccc3c1)CC2,inactive,
Cc1ccc(O)cc1C,inactive,
ClC(Cl)c1ccccc1,inactive,
CO/N=C(/C(=O)OC)c1ccccc1COc1ccccc1C,inactive,
CC(C)(C)c1ccc(O)cc1,inactive,
O=[N+]([O-])c1ccccc1,inactive,
O=[N+]([O-])c1ccc(Cl)c(Cl)c1,inactive,
CN(C)C(=O)Cl,inactive,
O=S1(=O)OCC2C(CO1)C1(Cl)C(Cl)=C(Cl)C2(Cl)C1(Cl)Cl (stereo not given),inactive,
